Screening data from PubChem.
Hits are enriched below; roughly 13% of the tested compounds scored in any of these assays.
LASV entry inh – inhibitors of Lassa virus binding or cell entry; Lassa virus pseudotype entry inhibition, cell reporter; Potency, µM (series often up to 37.9 µM), without a hit: top-dose activity change, negative = inhibition, actives largely listed as inhibitors; 300,000 compounds, 1.2% hits; AID 540256; calls by dose curve; tested in HEK293 cells; further: potency means the concentration at half of the fitted maximal effect; on the % scale 0 is the no-effect control and ±100 the full control effect; nearly all actives have a fitted effect of over 50% in size
MARV entry inh – inhibitors of Marburg virus binding or cell entry. 300,000 compounds, 1.8% hits. Potency, µM (doses to about 37.8 µM), inactives show at the top dose activity change, negative = inhibition, hits mostly inhibitors. Marburg virus pseudotyped entry inhibition, cell reporter. AID 540276; calls by dose curve; tested in HEK293 cells; further: potency means the concentration at half of the fitted maximal effect; on the % scale 0 is the no-effect control and ±100 the full control effect
Cycloheximide cs – counter-screen hit for Shiga toxin inhibitors, cycloheximide; max response, %; 300,000 compounds, 12% hits; AID 2314; cell reporter, cycloheximide protein synthesis inhibition counterscreen; in the data active means max response mostly above about 13%, no sharp cut-off; inactive means mostly below about 14%; further: read at 38.3 µM for the half of the compounds with a filed dose; 0% is about no effect
Shiga inhibitor – inhibitors of Shiga toxin in Vero cells; inhibition, % at 38.7 µM; Vero cells, Shiga toxin protein synthesis inhibition reporter; 290,000 compounds, 9.2% hits; in the data active means inhibition mostly above about 28%, no sharp cut-off; inactive means mostly below about 43%; further: 0% is about no effect
HCV inhibitor – blocks hepatitis C virus; Huh7.5.1 HCVcc-Cre infection, luciferase reporter, 44 h; Potency, µM (titrated, usually from 41.8 µM), inactives show at the top dose activity change, negative = inhibition, usual class: inhibitors; 340,000 compounds, 3.4% hits; AID 651820; active means well fitted inhibition curve with a large enough effect; inconclusive means small, poorly fitted or top-dose-only effect, or another doubt; inactive means no such curve, though single readings can be large or run the other way; further: potency means the concentration at half of the fitted maximal effect; on the % scale 0 is the no-effect control and ±100 the full control effect
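After 44 h co-culture of compound, cells and HCVcc-Cre (~0.5 moi), substrate is added for 15 min at room temperature and luciferase measured over 15 sec. Cells were seeded at 1,000/well and pre-cultured 4 h.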
FMDV inh – blocks foot and mouth disease virus. FMDV antiviral cell-based qHTS. Potency, µM (series often up to 57.9 µM), for inactives: top-dose activity change, negative = inhibition, actives largely listed as inhibitors. 410,000 compounds, 1.2% hits; calls by dose curve; tested in HEK293T cells; further: read-out not given here; potency means the concentration at half of the fitted maximal effect; on the % scale 0 is the no-effect control and ±100 the full control effect; nearly all actives have a fitted effect of over 45% in size
* marks the source's active call; other numbers are inactive results; ? = inconclusive; nt = no result shown; + = active, no number; [ ] = remark or other dose.

SMILES | LASV entry inh | MARV entry inh | Cycloheximide cs | Shiga inhibitor | HCV inhibitor | FMDV inh
Cc1ccc(OCCn2cccn2)c(C)c1 | nt | nt | -2.2 | 22.4 | 4.0% | 1.3%
O=S(=O)(c1ccc2c(c1)OCCO2)N1CCC(c2nc3ccc(Cl)cc3[nH]2)CC1 | -42.9%[14.3 µM] | ? | -1.4 | 6.1 | ? | 14.1µM*
CCN(CC)CCCNC(=O)c1ccccc1NC(=O)C1=CSCCO1 | nt | nt | -2.6 | -11.2 | 7.9% | -29.4%
Cc1ccc(NC(=O)C(=O)NCC(c2cccnc2)N2CCN(C)CC2)cc1F (centres undefined) | ? | nt | nt | nt | nt | -19.8%
COCc1ccc(C(=O)N(C)CC2CCCN(CCc3ccc(OC)cc3)C2)o1 (centres undefined) | ? | ? | 34.2* | 77.2* | -14.1% | 28.3%
CC(=O)Nc1ccc(S(=O)(=O)N2CCN=C2SCc2ccc(F)cc2)cc1 | nt | nt | -1.2 | -13.4 | ? | ?
N#Cc1ccccc1OCc1nnc(-c2ccccc2Br)o1 | ? | ? | 47.7* | 102.9* | -29.7% | 31.3%
c1ccc2c(Nc3nnc(-c4ccncc4)s3)cccc2c1 | 14.6% | -2.7% | 48.0* | 33.5* | ? | nt
COC(=O)c1ccc(NC(=O)CSc2ccc(-c3ccccn3)nn2)cc1 | 7.9% | -4.4% | 2.9 | 8.7 | -2.5% | 1.1%
CCOC(=O)Cn1c(=O)n(Cc2ccc(C)cc2)c(=O)c2cccnc21 | nt | nt | -1.2 | -5.2 | 0.794µM* | -20.6%
COc1ccc(SC[C@H](CC(C)C)N2CCN(C)CCC2=O)cc1 | nt | nt | 17.1* | 75.0* | -0.7%[8.37 µM] | 60.5%
CCC(=O)c1ccc(OCC(=O)N2CCN(c3ccccn3)CC2)cc1 | 2.0% | -11.6% | -0.8 | -2.3 | 16.6% | -20.5%
CN(C)C(=O)c1ccc(=O)n(Cc2ccc(Cl)cc2Cl)c1 | 8.9% | 4.6% | -4.7 | -6.6 | 10.6% | -2.8%
CCOC(=O)C1CCCN(S(=O)(=O)c2cc(Br)cc3c2N(C(=O)C2CC2)CC3)C1 (centres undefined) | -0.9% | 4.9% | 1.8 | -27.4 | 1.3% | 8.5%
CCCc1cc(=O)[nH]c2nnc(SCC(=O)Nc3cccc(NC(C)=O)c3)n12 | 20.8% | 16.7% | nt | nt | 16.5% | -6.0%
Oc1ccc(/C=N/Nc2cc(N3CCOCC3)nc(N3CCOCC3)n2)cc1 | -18.9% | 6.51µM* | nt | nt | ? | nt
COc1ccc(N=C2SC(CC(=O)Nc3ccc(F)cc3)C(=O)N2Cc2ccco2)cc1 (centres undefined) | ? | -7.9% | 11.7 | 28.3 | -1.5% | -26.3%
Fc1ccccc1NC(=S)N1CCN(C/C=C/c2ccccc2)CC1 | ? | 5.1% | -1.3 | 21.7 | -16.0% | ?
CC(=O)Nc1nonc1-c1nnc(SCC(=O)Nc2ccc(C)c(Cl)c2)n1-c1ccccc1 | -2.3%[46.1 µM] | 3.5%[46.1 µM] | nt | nt | nt | ?
CC1CCN(c2ccc(C(=O)Nc3ccc4c(c3)OCO4)cc2[N+](=O)[O-])CC1 | -28.0% | ? | 7.6 | 16.4 | 4.47µM* | -29.3%
CC(C)c1ccc(/C=C2\SC(=S)N(CCC(=O)NCCCn3ccnc3)C2=O)cc1 | ? | ? | 60.6* | 104.1* | ? | 1.6%
COc1ccc2c(c1)c(C(=O)CN1CCN(C)CC1)c(C)n2Cc1ccccc1 | -6.2% | 20µM* | -0.5 | -10.4 | -27.3% | -23.9%
CC(C)Oc1ccc(C2C(C(=O)c3ccco3)=C(O)C(=O)N2Cc2cccnc2)cc1 (centres undefined) | 15.8% | 25.5% | 34.6* | 44.8* | 30.9% | 14.1%
Cc1ccc(S(=O)(=O)Nc2ccccc2N(C)S(=O)(=O)c2ccc(C)cc2)cc1 | nt | nt | nt | nt | ? | -16.1%
Nc1sccc1C(=O)c1ccc(Cl)cc1 | 12.1% | -0.2% | 23.6* | 23.5 | -11.2% | 24.1%
SMILES | LASV entry inh | MARV entry inh | Cycloheximide cs | Shiga inhibitor | HCV inhibitor | FMDV inh
Cc1cccc(C(=O)Nc2ccc3c(c2)nc(C)n3C)c1 | ? | ? | 38.9* | 41.0* | 19.9% | -18.9%
CCC(C)c1ccc(NC(=O)COC(=O)CCNC(=O)c2ccco2)cc1 (centres undefined) | nt | nt | nt | nt | 6.8% | 14.1%
CCc1[nH]nc(C(=O)N2CCCC(C(=O)c3cccc(OC(C)C)c3)C2)c1C (centres undefined) | ? | -10.2%[46.1 µM] | 24.1* | 50.7* | ? | -0.6%
O=C(NN=C1CCN(Cc2ccccc2)CC1)c1ccccc1O | -12.0% | -3.5%[46.1 µM] | 22.1* | 35.4* | -23.0% | 31.5%
Cc1nnc(SCC(=O)N2CCCc3ccccc32)[nH]c1=O | -12.6% | -1.3% | 23.1* | 13.9 | -5.9% | 21.1%
COCC(C)N1CCC(Oc2cccc(C(=O)NCCc3ccccc3)c2)CC1 (centres undefined) | nt | nt | 59.4* | 107.0* | -3.8% | 53.0%
COc1ccc(C)cc1NS(=O)(=O)c1cc(C)ccc1C | 4.3% | -0.7% | 9.6 | 2.5 | -4.3% | 16.1%
CSc1cc(/C=N/O)c(SC)s1 | -16.2% | ? | -0.7 | 1.7 | 10µM* | -25.5%
O=C(Cc1ccc(Cl)cc1)Nc1ccc(Br)cc1 | -14.7% | 8.5%[46.1 µM] | 30.5* | 73.8* | -17.0% | 17.8%
COc1ccc(N2C(=O)/C(=C\c3ccco3)N=C2SCC(=O)NC(C)(C)C)cc1Cl | -4.1% | -27.8% | 13.4* | 25.4 | ? | -15.2%
O=C(O)/C=C/C(=O)Nc1ccc(Oc2ccccc2)cc1 | 9.3% | 1.1%[46.1 µM] | 7.5 | 28.8 | 2.3% | 20.3%
COc1ccccc1NC(=O)c1c(NCc2ccc(C)o2)sc2c1CCC(C)C2 (centres undefined) | 27.0%[46.1 µM] | nt | nt | nt | nt | -13.5%
COc1ccc(C(=O)Nc2nccs2)cc1 | ? | -27.0% | 29.0* | nt | 2.2% | 49.6%
O=C(COc1ccc(Br)cc1)Nc1ccc2c(c1)C(=O)NC2=O | -8.8% | -2.8%[46.1 µM] | 1.0 | -10.8 | -2.3% | 5.7%
COc1ccc(NC2=C(NCCO)C(=O)c3ccccc3C2=O)cc1 | ? | ? | 52.5* | 80.9* | ? | 0.0%
CC(C)Oc1ccc(C(=O)Nc2cc(S(=O)(=O)N3CCOCC3)ccc2N2CCOCC2)cc1 | 12.6µM* | ? | nt | nt | ? | 13.1%
O=C(Nc1ccc2c(c1)OCCO2)C1CCCN(S(=O)(=O)Cc2ccccc2)C1 (centres undefined) | 3.5% | 18.2%[46.1 µM] | 55.8* | 71.9* | ? | -4.7%
CCN(CC)C(=O)Cn1cnc2ccccc2c1=O | -2.7% | -15.9% | -3.4 | -7.5 | 4.8% | -13.2%
Cc1ccc(/C=N/n2c(C3CCCCC3)n[nH]c2=S)o1 | -9.7% | ? | -3.2 | 4.8 | 8.1% | -9.0%
Cc1ccccc1C(=O)c1cccn1CC(=O)NCc1ccc(F)cc1 | -3.0%[46.1 µM] | -11.3%[46.1 µM] | 19.5 | 21.2 | -3.3% | 14.8%
Cn1c(SCC(=O)c2ccccc2)nnc1-c1cccc(N)c1 | 2.4% | ? | 28.7* | 65.3 | -13.7% | 26.4%
CC1CC/C(=C\c2ccc3c(c2)OCO3)C(=O)/C1=C/c1ccc2c(c1)OCO2 (centres undefined) | ? | -6.3% | -0.8 | 8.6 | ? | ?
COc1ccc(-c2nc3sc(CCNC(=O)C(=O)Nc4cc(C)cc(C)c4)c(C)n3n2)cc1 | 19.4%[46.1 µM] | nt | nt | nt | nt | 12.7%
CCOc1ccc(NC(=S)Nc2ccc(OC(F)(F)F)cc2)cc1 | -12.3% | 11.3% | -0.6 | 0.2 | -3.6% | -0.1%
